Experimental data from PubChem BioAssay (NCI).
The panel holds about 79,000 compounds, 15% with a hit somewhere; the sample as a whole holds those more often. Cut-off read from the data, not from the text of the source: active = growth inhibition above about 70%; inactive = the rest.

Legend:
[1] = NCI Yeast Anticancer Drug Screen. Data for the rad50 strain (AID 155);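 note: 0% = growth of vehicle-only cultures of the same strain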; settings: S. cerevisiae rad50 strain growth inhibition; at 50.0 µM; stronger effect = higher value
Procedure, shortened: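 Growth of the mutant yeast was measured after compound exposure and referenced to vehicle-treated cultures.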

[2] = NCI Yeast Anticancer Drug Screen. Data for the mec2-1 strain (AID 157); settings: S. cerevisiae mec2-1 strain, at 50.0 µM, stronger effect = higher value
Procedure, shortened: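 Vehicle-treated cultures served as reference for growth inhibition of compound-exposed mec2-1 yeast.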

[3] = NCI Yeast Anticancer Drug Screen. Data for the sgs1 mgt1 strain (AID 161);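 note: 0% = growth of cultures given vehicle only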; settings: S. cerevisiae sgs1 mgt1 strain, at 50.0 µM, stronger effect = higher value
Procedure, shortened: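 Mutant yeast exposed to compound; growth scored against vehicle-only wells.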

[4] = NCI Yeast Anticancer Drug Screen. Data for the cln2 rad14 strain (AID 165);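 note: 0% = growth equal to vehicle treated cultures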; settings: S. cerevisiae cln2 rad14 strain, at 50.0 µM, stronger effect = higher value
Procedure, shortened: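 Each compound was tested on cln2 rad14 yeast. Inhibition of growth was calculated against vehicle-exposed controls.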

[5] = NCI Yeast Anticancer Drug Screen. Data for the bub3 strain (AID 167); settings: S. cerevisiae bub3 mutant strain, at 50.0 µM, stronger effect = higher value
Procedure, shortened: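 Whole-cell yeast assay. The mutant strain was incubated with compounds, and growth inhibition was determined by comparison with vehicle-treated cells.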

[6] = NCI Yeast Anticancer Drug Screen. Data for the mlh1 rad18 strain (AID 175); settings: S. cerevisiae mlh1 rad18 strain growth inhibition; at 50.0 µM; stronger effect = higher value
Procedure, shortened: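 Vehicle-treated cultures served as the reference for growth inhibition in a yeast strain carrying DNA damage repair alterations exposed to each compound.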

Measured: growth inhibition

O=C1OC(CC(=O)c2ccc(Cl)c(Cl)c2)C(Cl)=C1Cl (stereo unspecified)
inactive: [1] 43.1% | [2] 12.3% | [3] 33.1% | [4] 29.9% | [5] 30% | [6] 52.7%

Cc1cc(Br)cc(C)c1NC(=O)C(=O)C1C(=O)C(CC2C(=O)c3ccccc3C2=O)C(=O)CC1(C)C (stereo unspecified)
inactive: [1] 36.1% | [2] 22.9% | [3] 0.75% | [4] -5.7% | [5] 4.35% | [6] 16.4%

CC(=O)NC1CCC2CCCCC2C1 (stereo unspecified)
inactive: [1] 15.7% | [2] -3.15% | [3] -8.75% | [4] -61% | [5] 32.1% | [6] -17.9%

C=C[C@@]1(C)CC2CC[C@]3(C)C(C)=CC(=O)CC3[C@]2(C)CC1O (stereo partly specified)
inactive: [1] 6.9% | [2] 3.3% | [3] 22.7% | [4] -20.3% | [5] 13% | [6] 10.4%

Cc1c(C)c(Br)c(C)c(C)c1Br
inactive: [1] -7.45% | [2] -18.3% | [3] 4.25% | [4] 10.3% | [5] -6.2% | [6] -16.8%

O=C1C2=C(c3ccccc31)C(c1ccc(Cl)cc1)N1C(=O)CCSC1=N2 (stereo unspecified)
inactive: [1] 24.7% | [2] 10.6% | [3] 1.9% | [4] 8.25% | [5] 27.1% | [6] 25.3%

N#C/C(=C\NC(=S)Nc1ccccc1Cl)C(=O)c1ccc2ccccc2c1
inactive: [1] -24.4% | [2] -18% | [3] 0.7% | [4] 13.3% | [5] -35.6% | [6] -28.8%

Cc1cc(=O)[nH]c(NN2C(Cl)C(=O)C2c2c(O)ccc3ccccc23)n1 (stereo unspecified)
inactive: [1] -8.2% | [2] -10.6% | [3] -0.75% | [4] 13.3% | [5] 0.7% | [6] -32.8%

CC(=O)c1c(-c2ccc(Cl)cc2)c(C#N)c(=S)n(C2OC(CO)C(O)C(O)C2O)c1C (stereo unspecified)
inactive: [1] -2.85% | [2] -6.3% | [3] 6.15% | [4] 14.8% | [5] -5.15% | [6] 12.2%

COc1ccc(C(C2=C(O)CC(C)OC2=O)C2=C(O)CC(C)OC2=O)cc1 (stereo unspecified)
inactive: [1] -15.1% | [2] -5.4% | [3] -12.6% | [4] -14.2% | [5] -19.1% | [6] -10%

Nc1c(I)cc(C(=O)O)c(O)c1I
inactive: [1] 2.45% | [2] -26.6% | [3] -15.3% | [4] 4.65% | [5] -5.75% | [6] -9.15%

Nc1ccc(S(=O)(=O)O)cc1N
inactive: [1] -15.3% | [2] -11.1% | [3] -8% | [4] -19.5% | [5] 2.95% | [6] -4.5%

CC(C)COC(=O)c1cc(O)[nH]c(=O)c1
inactive: [1] -19.6% | [2] -7.8% | [3] 1.75% | [4] -40.1% | [5] -15.5% | [6] -6.8%

COC(=N)C(C)C
inactive: [1] 26.4% | [2] 14.9% | [3] 4.9% | [4] 13.1% | [5] -6.2% | [6] 22.6%

CCOC(=O)C1C(C)=CC(=O)CC1C (stereo unspecified)
inactive: [1] 19.8% | [2] 1.65% | [3] 21.9% | [4] -4.8% | [5] 4.5% | [6] 4.45%

Nc1c(Cl)ncnc1Nc1ccc(O)cc1
inactive: [1] -3.85% | [2] -1.2% | [3] 5.2% | [4] 5.8% | [5] 24.8% | [6] 1.4%

N#Cc1ccc(CC(O)(c2ccccc2)c2ccccc2)cc1
inactive: [1] 4.6% | [2] -1.25% | [3] -1.3% | [4] -12.6% | [5] 3.25% | [6] -9.7%

O=Cc1cccc2ccc3cccc(C(=O)O)c3c12
inactive: [1] 34% | [2] 12% | [3] 17.9% | [4] 13.2% | [5] 30.1% | [6] -8.7%

CCCCCCC1NN(C(C)=O)C(CCCCCC)NN1C(C)=O (stereo unspecified)
inactive: [1] 10.5% | [2] -4.1% | [3] 7.65% | [4] 49.1% | [5] 7.1% | [6] -3.75%

COC(=O)c1c(O)c(C#N)c2[nH]c3ccccc3n2c1=O
inactive: [1] -22.6% | [2] -16.6% | [3] -10.6% | [4] 7.85% | [5] -4.4% | [6] -18.4%

COc1c(Cl)cc(Cl)c(C)c1C(C)C(=O)O (stereo unspecified)
inactive: [1] 21.4% | [2] 5.85% | [3] 2.6% | [4] 16.3% | [5] 25.5% | [6] 10.9%

CCCCCCCCCCCCCC(=O)OCCN(C)C
inactive: [1] 4.1% | [2] -2.6% | [3] 7.7% | [4] -32.6% | [5] -14.4% | [6] -12.4%

N#CC(c1ccccc1)c1cccc(C(=O)O)c1 (stereo unspecified)
inactive: [1] -16.9% | [2] -13.5% | [3] 5.6% | [4] -20.4% | [5] -25.9% | [6] 5.45%

CC(=O)COC(C)=O
inactive: [1] 40.2% | [2] -15.6% | [3] 4.85% | [4] -5% | [5] 2.6% | [6] 12.6%

O=C1NC(c2ccco2)N2C(=O)NC(c3ccco3)N12 (stereo unspecified)
inactive: [1] 15.2% | [2] 21.5% | [3] 24.5% | [4] 12.6% | [5] 18.6% | [6] 16.7%

CC(C)NCc1ccccc1Sc1ccccc1CNC(C)C
inactive: [1] 22.1% | [2] 5.45% | [3] 12.1% | [4] 12.8% | [5] 11.4% | [6] 16.2%

CCN(CC)C(=O)c1c2nc3c(C(=O)N(CC)CC)ccc(C)c3oc-2c(C)c(=O)c1N
inactive: [1] 24.6% | [2] 7.35% | [3] 7.85% | [4] 19.9% | [5] 0.9% | [6] 20.2%

O=C(Nc1ccccc1)c1cc2cc(N=Nc3ccc(Br)cc3)ccc2oc1=O
inactive: [1] 4.2% | [2] -4.7% | [3] -0.4% | [4] 16.1% | [5] -17.1% | [6] -13.1%

C[n+]1c(/C=C\c2ccc(O)cc2)cc(C(N)=O)c2ccccc21
inactive: [1] 19.2% | [2] 11.8% | [3] 17.1% | [4] 2.6% | [5] 3.65% | [6] 7.7%

CCOC(=O)c1ccc(C#N)cc1
inactive: [1] -8% | [2] -57.3% | [3] -11.2% | [4] -7.6% | [5] -15.7% | [6] 5.45%

O=C(CC(=O)N1N=C(n2ccc3ccccc32)CC1c1ccccc1)Nc1ccccc1Cl (stereo unspecified)
inactive: [1] -13.6% | [2] -13.8% | [3] -3.5% | [4] 29.7% | [5] -2.1% | [6] 5.45%

COc1cc(C(C)C)c(Oc2c(C)c(OC)cc(C(C)C)c2O)cc1C (tested in a mixture with another compound)
inactive: [1] -7.5% | [2] -21.4% | [3] -9.6% | [4] -11.1% | [5] 7.9% | [6] 7.4%

Nc1nc(N)nc(C2CC3C=CC2C3)n1 (stereo unspecified)
inactive: [1] -1.55% | [2] -13.9% | [3] -4.4% | [4] -10% | [5] 2.1% | [6] -0.95%

CCCCn1cnnc1NS(=O)(=O)c1cc(C)c(Cl)cc1SCC(=O)O
inactive: [1] -20.5% | [2] -5.25% | [3] 6.15% | [4] 0.4% | [5] -13.8% | [6] -5.5%

NCCNCCCCCCNC(=O)c1cccc2cc3ccccc3nc12
inactive: [1] -6.7% | [2] -25.4% | [3] -30.1% | [4] -7.55% | [5] -14% | [6] -102%

CNC1C(=O)C(C)C(O)(C(CC(C)C(O)/C=C/C=C/CNC(=O)C(C)(C)C(O)\C(C)=C/C=C\C=C\Cc2cnc(C)o2)OC)C12C(=O)OC2COC (stereo unspecified) (tested in a mixture with another compound)
inactive: [1] 2.6% | [2] -22.1% | [3] -7.75% | [4] 2.95% | [5] 12.9% | [6] 6.35%

COc1ccc(NC(=O)Oc2ccccc2-c2ccccc2)cc1
inactive: [1] 1.1% | [2] 14.3% | [3] -1.7% | [4] -18.1% | [5] -6.7% | [6] -12.3%

O=[N+]([O-])c1ccc(N=Cc2ccccc2O)cc1
inactive: [1] -19.7% | [2] -8.05% | [3] -23.6% | [4] 4.3% | [5] 8.05% | [6] -6.9%

COc1ccc(C(c2c(O)c3ccccc3oc2=O)N2CCCC2)c(OC)c1 (stereo unspecified)
inactive: [1] 7.7% | [2] -5.7% | [3] -3.25% | [4] -25.1% | [5] -1.15% | [6] -3.3%

Cc1ccccc1NC(=O)CC#N
inactive: [1] 8.15% | [2] -12.3% | [3] 1.5% | [4] 3.85% | [5] -0.7% | [6] 2.2%

C#CCC1(C(=O)OCC)C(=O)c2ccccc2N(C)C1=O (stereo unspecified)
inactive: [1] 16.9% | [2] 1.55% | [3] 31.1% | [4] 11.4% | [5] 14% | [6] 6.95%
